Source: PubChem BioAssay
Jurkat NFkB inh: inhibitors of the PMA/ionomycin-induced NF-kB reporter in Jurkat cells | PMA/ionomycin-induced NF-kB luciferase reporter, luminescence | inhibition, % at 4 µM | actives 0.53% (n = 330,000); in the data active = inhibition above about 50%
TAG inh: triacylglycerol accumulation inhibition; H9c2 cells, Nile Red lipid (TAG) fluorescence; cells loaded with 200 µM oleic acid; inhibition, % at 12.5 µM; actives 0.66% (n = 230,000);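 active = pattern-corrected inhibition of lipid staining of at least 50% with the nuclear-stain viability signal not falling by more than 50%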
Gli-Sufu antag: Gli-Sufu pathway antagonism. actives 0.74% (n = 340,000). Sufu-KO-LIGHT fibroblasts, Gli luciferase reporter luminescence. inhibition, % at 5 µM;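 active = inhibition above about 55%, limit read from the data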
697 NFkB inh: inhibitors of the PMA/ionomycin-induced NF-kB reporter in 697 B cells; 697 B-cell NF-kB luciferase reporter, 16 h; inhibition, % at 4 µM; actives 0.33% (n = 330,000); AID 435022; in the data active = inhibition above about 35%
Shn3 inh set2: Schnurri-3 reporter inhibition in Clone20 osteoblasts; Clone20 osteoblast Shn3 3'UTR firefly luciferase, 24 h; inhibition, % at 12.5 µM; actives 0.52% (n = 360,000);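 active = mean inhibition of at least 75% with every replicate also reaching 75%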
aSyn UTR inh: MLPCN primary screen, SNCA 5' untranslated region; alpha-synuclein 5'UTR reporter, inhibitor activity; AID 1813; inhibition, % (tested at 7.5 µM); actives 0.82% (n = 300,000); in the data active = inhibition above about 60%;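 also: H4 neuroglioblastoma cells stably carrying SNCA 5'UTR luciferase fusion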
Gli-Sufu confirm: Gli-SUFU antagonism confirmation, single concentration. shares compounds with Gli-Sufu antag. Sufu-KO-LIGHT cells, Gli luciferase reporter, luminescence. inhibition, % at 5 µM. actives 40% (n = 2,500);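 active = mean inhibition at 5 µM reaching about 45%, limit read from the data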
SufuKO cytotox: cytotoxicity counter-screen for Gli-SUFU antagonists. shares compounds with Gli-Sufu antag. AID 651994. cytotoxicity, % at 5 µM. actives 32% (n = 2,500). Sufu-KO-LIGHT cells cytotoxicity, ATP luminescence;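 active = mean cytotoxicity at 5 µM above about 25%, limit read from the data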;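 also: cells exposed to compound overnight for roughly 16 to 18 hours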
Wnt3a cs: inhibits Wnt3a reporter, counter-screen for Gli-SUFU antagonists | shares compounds with Gli-Sufu antag | Wnt-LIGHT cells, Wnt3a-driven luciferase reporter, luminescence | actives 20% (n = 2,500) | inhibition, % at 6.25 µM;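 active = mean inhibition above about 25%, limit read from the data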
Hits are given with their value; i = inactive; nt = no result given. Only some compounds are listed: those with a hit (about 2.3% of all), similar ones and a draw of the others.

SMILES	Jurkat NFkB inh	TAG inh	Gli-Sufu antag	697 NFkB inh	Shn3 inh set2	aSyn UTR inh	Gli-Sufu confirm	SufuKO cytotox	Wnt3a cs
CCOc1cc(S(=O)(=O)NCc2cccs2)ccc1Cl	i	i	i	i	i	i	nt	nt	nt
CCOc1ccc(NS(=O)(=O)c2ccc(C(=O)N3CCCC(C)C3)cc2)cc1 (stereo not drawn)	i	i	56.5	i	i	i	i	i	i
CCCN(CCC)CCNC(=O)c1cc2c(=O)n(C)c3ccccc3c2n1C	i	i	63	i	i	i	i	i	i
Cc1nc2ccccc2cc1OCc1ccc(Cl)cc1	i	nt	i	i	i	i	50.1	36.9	i
O=C(Nc1ccc(C(F)(F)F)cc1)C1CCN(S(=O)(=O)c2ccc(N3CCCC3=O)cc2)CC1	i	nt	77.1	i	i	i	79.0	i	i
COc1ccc2oc(C(=O)N3CCN(C(c4ccccc4)c4ccccc4)CC3)c(C)c2c1	i	i	i	i	i	i	nt	nt	nt
COc1ccccc1C(=O)Nc1nc2ccc(S(C)(=O)=O)cc2s1	i	nt	i	i	i	i	nt	nt	nt
CCOCCCNC(=O)c1ccc(N2CCCC2)c(NS(=O)(=O)c2ccc(C)cc2)c1	i	i	i	i	i	i	nt	nt	nt
COc1ccccc1OC(C)C(=O)Nc1nc(-c2ccc(S(=O)(=O)N3CCOCC3)cc2)cs1 (stereo not drawn)	i	nt	i	i	i	i	nt	nt	nt
O=C(Nc1cccc(-n2cnnn2)c1)c1cccs1	i	nt	i	i	i	i	nt	nt	nt
O=C(NCc1ccco1)/C(=C/c1ccc(C(F)(F)F)cc1)c1nc2ccccc2[nH]1	i	i	i	i	i	i	nt	nt	nt
O=C(N/N=C/c1cc2ccccc2nc1Cl)[C@H]1C[C@@H]1c1ccccc1	i	i	73	i	i	i	i	i	i
CCOC(=O)N1CCN(C(=O)c2ccc(CSc3ccc(Cl)cc3)cc2)CC1	i	nt	58.0	i	i	i	47.8	i	i
Cc1cccc(-c2nc(NCCCN(C)C)c3ccccc3n2)c1	i	i	55	i	i	i	i	i	i
CN1C(=O)N(C)C2C1N(CN1CCCCC1)C(=O)N2CN1CCCCC1 (stereo not drawn)	i	i	i	i	i	i	nt	nt	nt
Cc1cc(C)n2nc(SCC3COc4ccccc4O3)nc2n1 (stereo not drawn)	i	i	99	i	i	i	i	i	i
COc1ccc(NC(=O)C2CCN(S(=O)(=O)c3ccc(N4CCCC4=O)cc3)CC2)cc1OC	i	nt	i	i	i	i	i	i	i
COc1cccc(/C=N/Nc2ncnc(N)c2[N+](=O)[O-])c1OC	i	nt	i	i	i	i	nt	nt	nt
COc1ccc(Cl)cc1C(=O)NNC(=O)CSc1nnc2ccccn12	i	i	i	i	i	i	i	i	i
CN(C(=O)CCNC(=O)N1CC(=O)Nc2ccccc21)C1CCCCC1	i	nt	57.2	i	i	i	i	i	i
CC(C)n1c(-c2ccco2)csc1=Nc1cccnc1	i	i	i	i	i	i	51	25	i
CCN(CC)C(=O)Cn1cc(C(=O)C(=O)NCCc2ccccc2)c2ccccc21	i	nt	i	i	i	i	nt	nt	nt
NC(=O)Nc1cccc2ccccc12	i	nt	i	i	i	i	nt	nt	nt
CSc1ccc(S(=O)(=O)N2CCC(C(=O)Nc3cccnc3)CC2)cc1	i	nt	75.8	i	i	i	i	i	i
Cc1cc(S(=O)(=O)NCc2ccncc2)c(C)cc1Br	i	i	66.5	i	i	i	62.4	i	37.5
SMILES	Jurkat NFkB inh	TAG inh	Gli-Sufu antag	697 NFkB inh	Shn3 inh set2	aSyn UTR inh	Gli-Sufu confirm	SufuKO cytotox	Wnt3a cs
COc1ccc(-n2cccc2/C=C2/NC(=O)N(c3cccc(Cl)c3)C2=O)cc1	i	nt	i	i	i	i	nt	nt	nt
CC(C)C(NS(=O)(=O)c1ccc2c3c(cccc13)C(=O)N2)C(=O)O (stereo not drawn)	i	nt	i	i	i	i	nt	nt	nt
Oc1ccc(-c2nc3ccc4ccccc4c3c3c2CCC3)cc1O	i	nt	56.0	i	i	i	i	i	i
O=C(NCc1ccc(F)cc1)C1CCC(=O)N1CCc1ccccc1 (stereo not drawn)	i	i	i	i	i	i	nt	nt	nt
CCC(C)(C)NC(=O)C(c1ccc(OC)cc1)N(C(=O)CCC(=O)Nc1cc(C)on1)c1cccc(OC)c1 (stereo not drawn)	i	nt	i	i	i	i	nt	nt	nt
Cc1cccc(NC(=O)C2CCCN(C(=O)Nc3ccccc3)C2)c1C (stereo not drawn)	i	i	58	i	i	i	i	i	i
CCN(CC(=O)Nc1c(F)cccc1F)C(=O)c1ccc(S(=O)(=O)N2CCCC2)cc1	i	i	i	i	i	i	nt	nt	nt
CCc1ccccc1NC(=O)Cn1nc(C)n2cccc2c1=O	i	nt	i	i	i	i	nt	nt	nt
COC(=O)CCC(=O)OC1(C)C(=O)C=C2C=C(C3CC3)OC=C2C1=O (stereo not drawn)	i	nt	nt	i	nt	i	nt	nt	nt
Cc1ccc(/C=[N+](/C)[O-])cc1	i	i	i	i	i	i	nt	nt	nt
COc1ccccc1NC(=O)Cn1cc(C(=O)c2ccco2)c2ccccc21	i	i	56.0	i	i	i	69.1	38.2	30.7
CC(C)CN(CC(C)C)c1nc(N)c(C#N)c(CC#N)c1C#N	i	i	89	i	i	i	i	i	i
COc1cccc(Cn2c(NCc3ccco3)nc3c2c(=O)n(C)c(=O)n3C)c1	i	nt	81	i	nt	i	80	41	39
Cc1ccc(C(=O)NC(=S)/C=C2\N(C)c3ccccc3C2(C)C)cc1	i	i	77.4	i	i	i	i	i	i
O=C(C1CC(Cl)CN1S(=O)(=O)c1ccc(Cl)cc1)N1CCOCC1 (stereo not drawn)	i	nt	i	i	i	i	nt	nt	nt
CCOc1ccc(OCc2ccc(C(=O)NN=Cc3ccc[nH]3)cc2)cc1	i	60	80	i	i	nt	80	i	i
Cc1cc(C)nc(Nc2n[nH]c(-c3ccc(N)cc3)n2)n1	i	nt	i	i	i	i	nt	nt	nt
COc1cccc(CC2(CO)CCCN(S(=O)(=O)N(C)C)C2)c1 (stereo not drawn)	i	i	i	i	i	i	nt	nt	nt
CN(Cc1cccc2cnccc12)C(=O)c1cc(COc2ccc(F)cc2F)on1	i	i	i	i	i	i	nt	nt	nt
COc1ccc(CN(C2CCCC2)S(=O)(=O)c2ccc(-n3cnnn3)cc2)cc1	i	i	58	i	i	i	i	i	i
O=C(Oc1c(-c2ccccc2)c(=O)n2c3c(cccc13)CC2)c1ccccc1	i	i	i	i	i	i	nt	nt	nt
